A short description of test [1]: NCI Yeast Anticancer Drug Screen. Data for the rad50 strain (AID 155).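 Note: 0% = growth of vehicle-only cultures of the same strain.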 The conditions noted are these: S. cerevisiae rad50 strain growth inhibition; at 50.0 µM; hits give high values. The method, boiled down:
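Cells are treated with compound, grown, and their growth is then scored against vehicle-only cultures of the same repair-deficient yeast strain.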

The nature of test [2]: NCI Yeast Anticancer Drug Screen. Data for the mec2-1 strain (AID 157). The following applies: S. cerevisiae mec2-1 strain, at 50.0 µM, hits give high values. The method, boiled down:
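Readout is yeast growth inhibition, normalised to vehicle-treated controls, in the mec2-1 strain exposed to compound.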

Test [3] is described as follows: NCI Yeast Anticancer Drug Screen. Data for the sgs1 mgt1 strain (AID 161).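 Note: 0% = growth of cultures given vehicle only.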 The following applies: S. cerevisiae sgs1 mgt1 strain, at 50.0 µM, hits give high values. The procedure, abridged:
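This yeast growth screen uses a strain with defined DNA-repair lesions; compound-treated growth is compared with vehicle-treated growth.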

Test [4] in a line: NCI Yeast Anticancer Drug Screen. Data for the cln2 rad14 strain (AID 165).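 Note: 0% = growth equal to vehicle treated cultures.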 The following applies: S. cerevisiae cln2 rad14 strain, at 50.0 µM, hits give high values. The procedure, abridged: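 Relative to vehicle controls, growth inhibition of compound-treated cln2 rad14 yeast was recorded.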
Test [5] in a line: NCI Yeast Anticancer Drug Screen. Data for the bub3 strain (AID 167). The following applies: S. cerevisiae bub3 mutant strain, at 50.0 µM, hits give high values. The method, boiled down: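 Part of a panel of yeast mutants defective in DNA damage repair or cell cycle regulation. Each strain is grown with compound, and inhibition is calculated relative to solvent-treated cultures.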

Test [6] in a line: NCI Yeast Anticancer Drug Screen. Data for the mlh1 rad18 strain (AID 175). The conditions noted are these: S. cerevisiae mlh1 rad18 strain growth inhibition; at 50.0 µM; hits give high values. The method, boiled down:
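Test agents were incubated with a yeast strain of defined genotype (DNA damage repair defect). Inhibition of growth was derived by comparison with vehicle-exposed cultures.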

About 79,000 compounds went through this panel and 15% of them were active in at least one assay; those are over-represented in the sample as a whole. Unmarked numbers belong to inactive results. The source made the active and inactive calls. Cut-off read from the data, not from the text of the source: active = growth inhibition above about 70%; inactive = the rest.

For the compound `CCOC(=O)/C=C\SCC(=O)OCC`, the growth inhibition was -8.95% in test [1]; -4.1% in test [2]; -6.3% in test [3]; -33.4% in test [4]; 4.1% in test [5]; -14.9% in test [6].
In the case of `COc1ccc(C(O)c2ccccc2C(=O)Nc2ccccc2)cc1` (stereo not given), the growth inhibition was -4.95% in test [1]; -9.7% in test [2]; -18.2% in test [3]; -21.9% in test [4]; -3.35% in test [5]; -3.9% in test [6].
Take `CC1=NC(=O)CNN1C1=NNC2(C(=O)N1)c1ccccc1-c1ccccc12`: the growth inhibition is -11.1% in test [1]; -7.3% in test [2]; -15.2% in test [3]; 0.85% in test [4]; -7.3% in test [5]; -25.1% in test [6].
As for `CSc1nc(-c2ccccc2)c(C(=O)NC(C)CN2CCCCC2)s1` (stereo not given), the growth inhibition is 13.5% in test [1]; 5.15% in test [2]; 7.45% in test [3]; 11% in test [4]; -3.2% in test [5]; 11.1% in test [6].
In the case of `N#Cc1ccc(OCc2nc(N)nc(N)c2-c2ccc(Cl)cc2)cc1`, the growth inhibition was -4.4% in test [1]; 5.35% in test [2]; -16.4% in test [3]; -10% in test [4]; 20.8% in test [5]; 14.8% in test [6].
For the compound `Fc1ccc(-c2nc3ccccc3[nH]2)cc1`, the growth inhibition in test [1] is -9.6%; in test [2] it was 23.9%; in test [3] it was -1.2%; in test [4] it was -8.4%; in test [5], -4.4%; in test [6], -7.05%.
As for `c1ccc(-c2ccccc2-c2ccccc2-c2ccccc2)cc1`, the growth inhibition was -58.8% in test [1]; -5.6% in test [2]; -5.9% in test [3]; -39.5% in test [4]; 21.5% in test [5]; -12.3% in test [6].
As for `CC(CC(=O)O)C(C)C(=O)O` (stereo not given), the growth inhibition was -7.9% in test [1]; -4.45% in test [2]; -6.4% in test [3]; -7.7% in test [4]; 0.5% in test [5]; -13.4% in test [6].
In the case of `O=C(NC1CCCCC1)Oc1ccc[nH]c1=O`, the growth inhibition is -14.8% in test [1]; -16.8% in test [2]; -13.6% in test [3]; -26.9% in test [4]; 2.25% in test [5]; -1.25% in test [6].
As to `CC(=O)n1ccc(=O)[nH]c1=O`, the growth inhibition in test [1] is 8.9%; in test [2], 0.2%; in test [3] it was 0.45%; in test [4], -38.8%; in test [5], -11.9%; in test [6], 16.4%.
As for `CCCCCCCCCCCCCCSc1ccc2ccccc2c1`, the growth inhibition in test [1] was -9.15%; in test [2], 9.3%; in test [3] it was -2.7%; in test [4], -20.2%; in test [5], -8.65%; in test [6], -20.3%.
On to `O=C(O)c1cccc(-n2cnc3c(=O)[nH]cnc32)c1`, for which the growth inhibition in test [1] is -0.25%; in test [2] it was -3.85%; in test [3], -5.85%; in test [4], -9.15%; in test [5], 8.6%; in test [6] it was -14.2%.
In the case of `CCOC(=O)c1nnsc1NC(=O)Nc1ccc(Cl)cc1`, the growth inhibition in test [1] was -5.05%; in test [2], -21.2%; in test [3] it was -3.4%; in test [4] it was -6.55%; in test [5], -44.9%; in test [6], 10.6%.
As for `CC(=O)Oc1ccccc1Cl`, the growth inhibition was 18.1% in test [1]; 31.5% in test [2]; 25.9% in test [3]; 13.3% in test [4]; 19.1% in test [5]; 16.8% in test [6].
`Nc1ccccc1C(=O)N/N=C/c1cccnc1`: the growth inhibition in test [1] was 11.1%; in test [2] it was -21.3%; in test [3] it was 17.7%; in test [4], 9.45%; in test [5], 13.2%; in test [6] it was -16.6%.
For `Cc1[nH]c(=O)[nH]c(=O)c1/C=C/C(=O)NC(CO)CS(=O)C(C)C` (stereo not given), the growth inhibition in test [1] was 83.2% (active); in test [2] it was 63.5%; in test [3] it was 95.4% (active); in test [4], 64.7%; in test [5] it was 79.7% (active); in test [6], 85.7% (active).
Regarding `CC1CC(C)OC(C)(c2ccccc2)O1` (stereo not given), the growth inhibition in test [1] was 21.4%; in test [2] it was -6%; in test [3], -0.9%; in test [4] it was -33.1%; in test [5], -18.5%; in test [6], 8.6%.
In the case of `CCOC(=O)C(NC(=O)C(CCCCNP(=O)(OCC)OCC)NC(=O)C(C)NC(C)=O)C(C)C` (stereo not given), the growth inhibition is -10.7% in test [1]; -10.4% in test [2]; -8.4% in test [3]; -25.6% in test [4]; -1.35% in test [5]; 3.75% in test [6].
As for `CC(=O)c1ccc(OC(=O)Nc2ccc(Cl)cc2)cc1`, the growth inhibition was 4.8% in test [1]; 10.1% in test [2]; 23.9% in test [3]; -2.3% in test [4]; 29.6% in test [5]; 12.9% in test [6].
On to `CCNC(=O)NS(=O)(=O)c1ccc(Sc2ccc(C)cc2)nc1`, for which the growth inhibition in test [1] was -11.2%; in test [2], -7.3%; in test [3], -1.1%; in test [4], -20.5%; in test [5], 7.2%; in test [6], 0.7%.

These data come from PubChem BioAssay (NCI).
